Data as given in PubChem BioAssay AID1159506 (National Center for Advancing Translational Sciences (NCATS), 2015).
In all, about 59,000 sequences were measured (the read-out: median about -0.00055, lowest 2% from about -2 on). This is one part of a sample in which the lowest values are shown more often than they occur.

Test: Identification of proteins required for the processing of the EWS-FLI1 nascent transcript;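 further: robust z of luciferase light less the median z of siRNAs with the same seed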
Conditions: TC32 Ewing sarcoma NR0B1-luc vs CMV-luc (EWS-FLI1 target promoter against control promoter), 48 h; screened at 20 nM (by protocol)
Summary of the method: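 Genome-wide siRNA screen (Ambion v4.1, three siRNAs per gene, 20 nM final, RNAiMax) in Ewing sarcoma TC32 cells carrying NR0B1-promoter or CMV-promoter luciferase; OneGlo luciferase read 48 h post-transfection. Data normalized, z-score-MAD transformed and seed-adjusted.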

| Sequence | seed-corrected z-score |
| --- | --- |
| AUGGGUCAGAGAGGCAAGG against EXOSC5 | -2.07 |
| UCGAUUAAAACCGCGAUCG against PPP2R1B | -0.365 |
| UGGUUAUUAACCACGAAAC against DACH2 | -2.55 |
| ACUCGAAGCAUCUCGAUGG against HAS3 | -0.313 |
| UAUCUAAUUGAUGACAUGC against ETAA1 | 0.0808 |
| UCCUGAUCUAUCCAUAGGC against IFITM3 | -0.0222 |
| UCUUCUUCCAGUAUAAGGC against KITLG | 0.53 |
| UCAUUCAUCAGGUUCAUGC against TPD52L1 | 1.32 |
| AAUUCCAGAAUUACAGGCU against PRAC1 | -0.113 |
| AAAGUAUAAUGGAUGUAUC against GNAI1 | -0.47 |
| UAAGGCUUUAGUGAGCUCU against FXN | 0.805 |
| AUUGCUACUGAUAUAAGCC against DICER1 | -0.452 |
| UCUGGUUCUUGUUCAAGUG against PCDH17 | -1.28 |
| UACUAACUUUUCGAUGUCC against MX2 | 0.257 |
| UAAUCUAUCCAGGAAUUCC against TTC5 | 0.1 |
| AAGUUUAGCAAAGACCUGC against VPS39 | -2.66 |
| AUUCUCACCAUAAAGAGCA against LOC729722 | -2.33 |
| UUACUUAGAGGAGAUACCA against IGFBP7 | -0.294 |
| UAUGUACAUGCAGCAGGCC against PVRL4 | -0.603 |
| UCCUUGGUCACUGUCGCUC against KLF7 | -0.201 |
| UUUCCGAUGAUGGUAACCA against OR7C2 | 0.217 |
| UCCACUAUUACAACAGCCC against SFPQ | -2.65 |

| Sequence | seed-corrected z-score |
| --- | --- |
| UCAGGUAGAGCAUAGCUUG against SPX | -1.13 |
| UCAGCACACUGUCAGGUAC against USB1 | 0.878 |
| UCCGCAUGAACUCGUAGCU against PLEKHJ1 | 0.0613 |
| UUCCGUAAGACUGACACUC against REG4 | -15.5 |
| UUGUGGUCAAUGCCCUUGG against UBIAD1 | -0.444 |
| UUGUAUGAUUUUGCAAUUG against LINC01014 | -0.168 |
| UCGUUUUUGACUACCAGGG against PHKB | 0.853 |
| UAUUGUUCUUGUCCUUUUG against TERF1 | -0.319 |
| AAAUCAUAAACCAUCUUUG against OR2L2 | 1.05 |
| UAAUGUCCAAGAUGGUCAC against CELSR1 | 0.481 |
| UCAGGUGCAAUCUGACUCU against PPP1R1C | -2.4 |
| UCUUUGAACAGGAUAAACC against HNRNPAB | 0.756 |
| ACUAGAAUCAAUAAGGAUG against TMEM243 | -0.708 |
| UCCGGUAAGACAUUCUCUG against EAPP | 0.402 |
| UUGCAGAGCAUGUGAGUCC against KRTAP13-3 | -0.281 |
| ACCGUUGUAGUCUCCAUCG against ANO1 | -11.8 |
| UGCUUUCUCAGGGCAGCUC against ZFP42 | -0.0418 |
| UUCGAUAUACCAGAACCGC against LPGAT1 | -1.1 |
| AGCUGUAUCCAUUAGGGUG against NTSR2 | 0.216 |
| UCUACCAACAGCAAGAUAC against PLEKHG4B | -0.565 |
| UCUGGGCGUAGACAACUGC against CNTFR | -2.12 |
| UCGAUGAACAACCAUAUGC against PRKAA2 | 0.499 |

| Sequence | seed-corrected z-score |
| --- | --- |
| UCUUCGUUGACCACACCAC against KCNIP1 | 0.284 |
| AUGGGAGUCACAACAGUGU against OR10A5 | -9.99 |
| AAUGUUUCAAGAAGCUGCU against MED9 | -1.82 |
| UAAGAUCCGAGUCACUAUC against RPH3AL | -0.639 |
| ACGGCCUCCACUAUGUUUC against RPS26P31 | 0.368 |
| UGAGUUCCAGGUCUUAUGC against DEFB110 | -0.42 |
| UUUAGUGUCAGUUGAUUUG against CPXCR1 | 0.162 |
| AAUUAGAUUACCUAAACAC against CDKL2 | 0.926 |
| AAAGCGAAGAGGUCUAGGC against PASK | 0.632 |
| AAAUAGACAAAUAGGAUCC against PSMD12 | -2.98 |
| UUGAGUUUGAUGCCGCUGC against MKNK2 | -0.331 |
| UCCUCUGCGAAGUUCUUGG against PANX2 | -2.24 |
| UCAGGGUAUUCAUUGGUGC against INCA1 | -3.45 |
| UCUGGAUCGAGGAAGCGAG against GNLY | -2.28 |
| UUGGGAGUGAAAACAGAGG against OR8B2 | -3.41 |
| GAAUUUCAGCCGUAGCACG against TMUB1 | -2.19 |
| UAUGACAUCGGAGACCUUC against MEN1 | 0.259 |
| AUCGUAGUCAGUGUAUCUG against PPARGC1B | -0.163 |
| AUAUCAUUUACUGACAUAG against DNAJB4 | -0.41 |
| UCCAGGUUUAUAUAGGUUG against MT1X | -7.89 |
| UUGGUGAAUAAAUAUCAUC against ZBTB25 | 0.411 |
| UGUCAAACUGGUGCUGUUG against NAGLU | -0.208 |

| Sequence | seed-corrected z-score |
| --- | --- |
| UAAUCAAUCAUAGAGAUAG against GSTO1 | 0.0812 |
| UGGGUUCCCAGUAACACUC against RPRD2 | -0.107 |
| UAUGCUUGCAGUCCACUGG against DYNLT3 | 1.02 |
| UACAAUACUAUUUCGAAUC against ZNF44 | -0.235 |
| UUGUAAGCUGGAUCGAUCC against ACACB | 0.0997 |
| AGAUUGUUAAGCAGCGUGU against C7orf43 | 0.291 |
| AUAGAUUAACCAUGUUUCC against KCNN3 | -0.34 |
| AAGCGGAAAAUCUUGAUGC against SLC26A2 | 0.168 |
| UCCCGUAAAACAGAGACAC against OR2C3 | -0.66 |
| UUUGUAGUUGUUCCCAUGC against TTPA | -0.714 |
| AAACCUUCCGGUUUAGAUG against KCNH5 | -0.00192 |
| UAUCUUCAGAUCGCUGUAC against ANKFY1 | 0.715 |
| UCUUCGUCUGGGUCGUUUG against SIGLEC6 | -0.384 |
| UGACAUUCCAAGGUUGUAG against TAS2R60 | 0.323 |
| UUUCAGAGCCUUUCCCUGC against LTA | -0.389 |
| UAUGGUGUAAGUUUUCGGG against FARSB | 0.451 |
| GAUGUAGAAGCCAUAGUUC against NIPAL4 | 0.499 |
| AAAACGACUCUUCAUACUG against CLRN2 | -1.29 |
| UUUCUCAUCACUAGAAGUC against PPIH | -0.684 |
